Measured values reported in the supplement of paper PMC11732987, “Enantioselective OTUD7B fragment discovery through chemoproteomics screening and high-throughput optimisation” (Communications Chemistry, 2025).

Columns and labels:
Test in all cases: log2 ratio of Biotin-Ahx-Ub-VS probe labelling (fragment/DMSO); higher = less target engagement (more negative = stronger competition), active = hit call of the paper (q ≤ 0.05, log2 ratio ≤ -1)
Settings in all cases: compound concentration: 200 uM; treatment time: 3 h
[1] = molecular target: T1, OTUD6B (UniProt Q8N6M0)
T1 sequence (whole entry): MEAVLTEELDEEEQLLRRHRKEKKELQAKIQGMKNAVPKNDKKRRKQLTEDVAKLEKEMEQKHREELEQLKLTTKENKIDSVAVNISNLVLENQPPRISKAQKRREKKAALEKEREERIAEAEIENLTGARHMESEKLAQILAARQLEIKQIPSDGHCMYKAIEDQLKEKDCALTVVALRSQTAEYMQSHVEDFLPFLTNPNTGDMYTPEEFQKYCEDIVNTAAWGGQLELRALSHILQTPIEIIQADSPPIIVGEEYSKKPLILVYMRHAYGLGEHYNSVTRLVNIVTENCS
Summary of the method: (§1)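 Labelled DUBs from HEK293T lysate were NeutrAvidin-enriched, digested with LysC and trypsin, and run by diaPASEF LC-MS/MS. Before that, each 495 µg sample in Tris/CHAPS/IGEPAL buffer with protease inhibitors was treated in triplicate with fragment at 200 µM or vehicle for 3 h, then with Biotin-Ahx-Ub-VS at 0.5 µM final for 1 h. Values are average log2 ratios of fragment over vehicle by unpaired t-test, based on global-median-normalised Spectronaut label-free quantities from proteins with ≥2 unique peptides.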

[2] = molecular target: T2, OTUD7B (UniProt Q6GQQ9)
T2 sequence (whole entry): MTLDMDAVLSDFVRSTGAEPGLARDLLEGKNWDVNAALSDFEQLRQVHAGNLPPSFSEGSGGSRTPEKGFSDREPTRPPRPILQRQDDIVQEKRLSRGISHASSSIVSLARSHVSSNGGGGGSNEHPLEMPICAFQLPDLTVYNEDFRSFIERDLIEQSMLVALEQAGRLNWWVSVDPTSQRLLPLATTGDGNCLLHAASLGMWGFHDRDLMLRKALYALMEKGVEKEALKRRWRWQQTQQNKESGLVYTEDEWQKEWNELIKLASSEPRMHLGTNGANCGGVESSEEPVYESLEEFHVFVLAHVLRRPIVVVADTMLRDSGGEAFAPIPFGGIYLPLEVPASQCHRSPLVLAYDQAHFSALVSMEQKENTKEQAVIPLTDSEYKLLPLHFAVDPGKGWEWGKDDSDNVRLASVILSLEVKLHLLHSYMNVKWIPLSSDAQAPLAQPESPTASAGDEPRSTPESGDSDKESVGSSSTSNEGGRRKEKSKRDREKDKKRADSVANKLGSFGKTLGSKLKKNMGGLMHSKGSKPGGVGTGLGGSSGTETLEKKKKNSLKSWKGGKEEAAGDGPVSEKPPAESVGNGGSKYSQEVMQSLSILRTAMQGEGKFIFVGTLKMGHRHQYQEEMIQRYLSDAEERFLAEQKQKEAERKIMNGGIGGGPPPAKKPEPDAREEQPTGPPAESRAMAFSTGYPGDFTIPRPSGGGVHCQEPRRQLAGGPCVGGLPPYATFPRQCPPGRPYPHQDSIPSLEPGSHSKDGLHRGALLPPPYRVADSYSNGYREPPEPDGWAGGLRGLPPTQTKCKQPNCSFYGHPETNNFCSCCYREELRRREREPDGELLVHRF
Summary of the method: as §1

[3] = molecular target: PRPF8 (UniProt Q6P2Q9)
Summary of the method: as §1

[4] = molecular target: T3, PSMD7 (UniProt P51665)
T3 sequence (whole entry): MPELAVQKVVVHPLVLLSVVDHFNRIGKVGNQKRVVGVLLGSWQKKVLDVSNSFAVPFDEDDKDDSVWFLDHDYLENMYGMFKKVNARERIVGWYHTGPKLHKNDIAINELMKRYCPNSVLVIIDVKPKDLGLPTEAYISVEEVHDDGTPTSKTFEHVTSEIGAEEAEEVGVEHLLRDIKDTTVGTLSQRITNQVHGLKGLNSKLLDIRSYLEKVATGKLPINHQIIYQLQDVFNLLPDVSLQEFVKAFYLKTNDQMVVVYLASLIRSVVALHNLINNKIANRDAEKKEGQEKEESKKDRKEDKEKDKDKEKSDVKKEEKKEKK
Summary of the method: as §1

[5] = molecular target: UCHL1 (UniProt P09936)
Chain of UCHL1 (P09936 whole entry, looked up): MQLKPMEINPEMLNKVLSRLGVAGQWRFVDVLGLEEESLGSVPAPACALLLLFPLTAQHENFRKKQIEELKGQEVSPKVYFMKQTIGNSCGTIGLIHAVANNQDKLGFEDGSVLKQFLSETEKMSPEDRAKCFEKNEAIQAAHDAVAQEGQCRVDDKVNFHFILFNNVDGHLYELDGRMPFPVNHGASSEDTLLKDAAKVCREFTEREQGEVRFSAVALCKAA
Summary of the method: as §1

[6] = molecular target: T4, UCHL3 (UniProt P15374)
T4 sequence (whole entry): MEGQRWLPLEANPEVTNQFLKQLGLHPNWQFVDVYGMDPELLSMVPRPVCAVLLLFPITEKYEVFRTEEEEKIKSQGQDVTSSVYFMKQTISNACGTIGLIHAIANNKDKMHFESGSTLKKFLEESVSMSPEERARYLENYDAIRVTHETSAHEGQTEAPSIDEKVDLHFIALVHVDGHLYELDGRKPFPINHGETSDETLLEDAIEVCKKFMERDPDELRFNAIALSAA
Summary of the method: as §1

[7] = molecular target: T5, UCHL5 (UniProt Q9Y5K5)
T5 sequence (whole entry): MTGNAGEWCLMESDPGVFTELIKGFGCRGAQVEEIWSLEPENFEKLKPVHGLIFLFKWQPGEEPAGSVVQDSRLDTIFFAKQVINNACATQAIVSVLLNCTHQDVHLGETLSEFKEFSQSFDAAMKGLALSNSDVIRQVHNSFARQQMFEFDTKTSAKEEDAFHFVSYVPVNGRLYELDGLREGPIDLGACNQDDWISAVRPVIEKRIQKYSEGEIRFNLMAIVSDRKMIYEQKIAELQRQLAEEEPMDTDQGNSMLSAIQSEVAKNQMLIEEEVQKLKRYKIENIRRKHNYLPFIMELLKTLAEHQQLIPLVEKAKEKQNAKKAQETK
Summary of the method: as §1

[8] = molecular target: USP10 (UniProt Q14694)
Chain of USP10 (Q14694 whole entry): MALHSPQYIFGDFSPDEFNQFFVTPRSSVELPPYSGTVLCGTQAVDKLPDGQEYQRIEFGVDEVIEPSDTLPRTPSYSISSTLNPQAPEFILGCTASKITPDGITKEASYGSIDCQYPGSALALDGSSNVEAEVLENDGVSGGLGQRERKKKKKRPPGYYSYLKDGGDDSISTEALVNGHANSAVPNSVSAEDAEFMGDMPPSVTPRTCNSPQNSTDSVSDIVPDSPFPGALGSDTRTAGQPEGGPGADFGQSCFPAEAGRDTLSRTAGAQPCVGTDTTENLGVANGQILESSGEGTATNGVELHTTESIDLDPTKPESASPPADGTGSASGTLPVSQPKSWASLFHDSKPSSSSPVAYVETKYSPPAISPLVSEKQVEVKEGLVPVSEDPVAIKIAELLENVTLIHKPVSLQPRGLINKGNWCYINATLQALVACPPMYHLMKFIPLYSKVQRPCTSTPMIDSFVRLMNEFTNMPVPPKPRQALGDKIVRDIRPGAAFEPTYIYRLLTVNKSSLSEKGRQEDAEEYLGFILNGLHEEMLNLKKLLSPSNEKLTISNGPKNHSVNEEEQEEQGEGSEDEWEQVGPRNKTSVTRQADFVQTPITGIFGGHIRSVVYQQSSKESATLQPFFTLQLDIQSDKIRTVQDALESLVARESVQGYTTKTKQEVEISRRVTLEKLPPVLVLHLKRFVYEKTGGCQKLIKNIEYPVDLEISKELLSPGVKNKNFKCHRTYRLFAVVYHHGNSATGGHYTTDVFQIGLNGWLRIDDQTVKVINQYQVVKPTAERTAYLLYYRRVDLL
Summary of the method: as §1

[9] = molecular target: T6, USP15 (UniProt Q9Y4E8)
T6 sequence (whole entry): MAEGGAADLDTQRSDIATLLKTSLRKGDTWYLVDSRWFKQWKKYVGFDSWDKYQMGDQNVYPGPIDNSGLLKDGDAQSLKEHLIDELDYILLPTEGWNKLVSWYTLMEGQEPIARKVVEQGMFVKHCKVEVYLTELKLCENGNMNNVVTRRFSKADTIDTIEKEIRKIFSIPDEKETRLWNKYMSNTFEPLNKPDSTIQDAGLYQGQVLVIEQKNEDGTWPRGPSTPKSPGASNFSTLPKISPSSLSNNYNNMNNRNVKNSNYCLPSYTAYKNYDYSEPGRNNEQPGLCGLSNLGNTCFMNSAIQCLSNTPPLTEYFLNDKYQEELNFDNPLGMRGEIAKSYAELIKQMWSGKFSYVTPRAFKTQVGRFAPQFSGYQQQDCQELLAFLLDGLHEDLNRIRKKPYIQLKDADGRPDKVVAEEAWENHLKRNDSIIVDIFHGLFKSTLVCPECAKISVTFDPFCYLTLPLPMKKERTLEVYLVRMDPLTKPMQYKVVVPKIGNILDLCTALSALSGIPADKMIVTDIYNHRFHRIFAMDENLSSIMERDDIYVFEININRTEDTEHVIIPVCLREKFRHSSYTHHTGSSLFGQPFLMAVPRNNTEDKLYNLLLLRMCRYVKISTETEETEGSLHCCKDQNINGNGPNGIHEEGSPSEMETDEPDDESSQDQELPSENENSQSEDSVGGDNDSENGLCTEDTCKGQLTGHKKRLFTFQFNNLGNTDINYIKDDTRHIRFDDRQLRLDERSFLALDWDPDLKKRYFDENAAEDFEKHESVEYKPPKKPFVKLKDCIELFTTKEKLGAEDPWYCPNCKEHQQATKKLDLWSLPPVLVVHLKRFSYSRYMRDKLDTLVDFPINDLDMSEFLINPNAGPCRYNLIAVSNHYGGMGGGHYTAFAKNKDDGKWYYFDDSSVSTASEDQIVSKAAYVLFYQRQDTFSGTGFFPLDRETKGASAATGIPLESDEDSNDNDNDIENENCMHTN
Summary of the method: as §1

Measured: log2 ratio of Biotin-Ahx-Ub-VS probe labelling

O=C(CCl)N1CCC(c2ccn[nH]2)C1 (centres undefined)
inactive: [1] -0.234 | [2] -0.648 | [3] -0.154 | [4] -0.294 | [5] -0.579 | [6] -0.0683 | [7] -0.213 | [8] -0.079 | [9] -0.555
